In PubChem BioAssay AID602256 (National Center for Advancing Translational Sciences (NCATS), 2012) one finds Potency and efficacy data, which are given here for 40 compounds.

Inconclusive results are not listed. The source made the active and inactive calls. Calls follow the shape of the dose curve; as a rule, active = well fitted curve in the direction sought with a large enough effect; inconclusive = small, poorly fitted or top-dose-only effect, or another doubt; inactive = no such curve, though single readings can be large or run the other way.

Chain of Relaxin receptor 1 (Homo sapiens) (Q9HBX9 whole entry, looked up): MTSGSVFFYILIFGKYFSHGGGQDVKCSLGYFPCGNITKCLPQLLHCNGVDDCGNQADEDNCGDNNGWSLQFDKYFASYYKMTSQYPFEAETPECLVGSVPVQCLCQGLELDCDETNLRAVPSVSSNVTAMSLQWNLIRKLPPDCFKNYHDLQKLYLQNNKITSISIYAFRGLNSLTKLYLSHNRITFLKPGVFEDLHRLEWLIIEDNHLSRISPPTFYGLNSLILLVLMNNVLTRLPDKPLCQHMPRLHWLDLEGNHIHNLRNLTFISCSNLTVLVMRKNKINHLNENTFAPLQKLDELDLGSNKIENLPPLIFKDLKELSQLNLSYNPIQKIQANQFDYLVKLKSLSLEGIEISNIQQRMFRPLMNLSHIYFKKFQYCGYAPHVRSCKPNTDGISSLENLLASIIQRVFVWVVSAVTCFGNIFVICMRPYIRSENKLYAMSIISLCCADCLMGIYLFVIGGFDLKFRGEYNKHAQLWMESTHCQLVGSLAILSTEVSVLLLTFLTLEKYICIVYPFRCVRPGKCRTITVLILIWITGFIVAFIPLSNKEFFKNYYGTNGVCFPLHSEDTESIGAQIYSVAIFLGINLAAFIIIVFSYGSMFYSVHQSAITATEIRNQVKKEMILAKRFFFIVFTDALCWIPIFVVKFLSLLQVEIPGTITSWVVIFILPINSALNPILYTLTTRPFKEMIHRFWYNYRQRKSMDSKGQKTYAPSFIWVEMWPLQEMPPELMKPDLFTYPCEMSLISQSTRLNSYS

The test addresses Relaxin receptor 1 (Homo sapiens) (UniProt Q9HBX9). As to the kind of experiment: qHTS Assay for Agonists of the Relaxin Receptor RXFP1: RXFP1 SAR. The note with it: HEK293T-RXFP1 cAMP TR-FRET, 30 min; efficacy: stronger effect = higher value. The source says:
The relaxin hormone is involved in the variety of biological functions in normal tissues and diseases. The role of relaxin is well-established in female reproduction and parturition, mammary gland and endometrial development, maintenance of myometrial quiescence during pregnancy. Relaxin signaling through its G protein-coupled receptor (GPCR) RXFP1 results in ECM remodeling through regulation of collagen deposition, cell invasiveness, proliferation and overall tissue homeostasis. […] Recombinant human relaxin (rhRlx) is currently being tested in clinical trials as a protective agent in congestive heart failure, in treating severe preeclampsia, and as an anti-fibrotic agent in systemic sclerosis. Upon relaxin binding RXFP1 activation leads to the activation of adenylate cyclase (AC) via Gs. cAMP will activate PKA, which phosphorylates many signaling proteins. Thus, detection of cAMP increase is an easy and reliable indication of relaxin receptor activation. To screen for agonists of the relaxin receptor, a HEK293T cell line stably transfected with RXFP1 was used. RXFP1 activation was assayed by changes in cAMP levels as detected with a time-resolved fluorescence energy transfer (TR-FRET) cAMP detection kit. NIH Chemical Genomics Center [NCGC] NIH Molecular Libraries Probe Production Centers Network [MLPCN] MLPCN Grant: R03 MH085705-01A1 Assay Submitter (PI): Alexander Agoulnik
This is a cell-based assay for cAMP second messenger response to screen for agonists of the RXFP1 receptor. The assay was conducted in the presence of a PDE4 inhibitor (Ro 20174). The cells were lysed and the cAMP levels were measured with a TR-FRET cAMP kit. Presence of cAMP in the cell lysate disrupts binding between the cryptate-labeled anti-cAMP and d2-labeled cAMP pair, leading to a decrease in the TR-FRET signal. Data were normalized to the controls for basal activity (buffer only) and 100% activity (29 nM porcine relaxin). The EC50 values were determined from concentration-response data modeled with the standard Hill equation 1536-well assay protocol for the HEK293 RXFP1 cAMP assay: (1) Add 3 ul HEK293 RXFP1 cell culture. 2000 cells/well in DMEM/F12, 10% FBS, 1x Pen/Strep (dispensed offline with MultiDrop Combi). (2) Incubate 16-24 hr at 37C, 5% CO2. (3) Add 1 ul 400uM Ro20174 in DPBS, 0.05% BSA, 0.005% Tween 20. (3) Add 23 nl compounds in DMSO solution. Final concentration was 0.5 - 58 uM. (4) Incubate 30 min at 37C, 5% CO2. (5) Add 1 ul cAMP-d2 in lysis buffer (HTRF cAMP HiRange kit, CisBio). (6) Add 1 ul anti-cAMP antibody-cryptate in lysis buffer (HTRF cAMP HiRange kit, CisBio). (7) Incubate 30 min at room temperature. (6) Detect the assay plate in a ViewLux plate reader (PerkinElmer) with Ex=320 nm, Em1=615 nm and Em2=665 nm. Keywords: relaxin, RXFP1, RXFP2, G-protein coupled receptor, cAMP, agonist, high throughput screening, MLSMR, MLSCN, NIH Roadmap, qHTS and NCGC
Background: qHTS replaces the single test concentration by a dilution series.
Regarding `O=C(Nc1cccc(Cl)c1)c1ccccc1NC(=O)C1CCCCC1`, the Potency was 3340 nM (active). For `O=C(NCc1cccc(C(F)(F)F)c1)c1ccccc1NC(=O)C1CCCCC1`, the efficacy was 4.71% (inactive). `CCOc1ccccc1C(=O)Nc1ccccc1C(=O)Nc1cccc(C(F)(F)F)c1`: the Potency was 265 nM (active).

With `O=C(Nc1cccc(S(=O)(=O)C(F)(F)F)c1)c1ccccc1NC(=O)C1CCCCC1`, the Potency was 1060 nM (active). Same read-out and setting: for `O=C(Nc1cccc(C(F)(F)F)c1)c1ccccc1NC(=O)C1CCCCCC1` the value was 2110 nM (active); for `CCOc1ccccc1C(=O)NCCC(=O)Nc1cccc(S(=O)(=O)C(F)(F)F)c1`, 4710 nM (active); for `O=C(Nc1ccccc1C(=O)Nc1cccc(C(F)(F)F)c1)c1ccccc1`, 1330 nM (active).

`CCOc1ccccc1C(=O)Nc1cccnc1C(=O)Nc1cccc(S(=O)(=O)C(F)(F)F)c1`: the Potency is 4710 nM (active). For the compound `O=C(Cc1ccccc1)Nc1ccccc1C(=O)Nc1cccc(C(F)(F)F)c1`, the Potency is 8380 nM (active). Take `CCOc1ccccc1C(=O)Nc1ncccc1C(=O)Nc1cccc(S(=O)(=O)C(F)(F)F)c1`: the Potency is 1670 nM (active). Regarding `O=C(Nc1cccc(S(=O)(=O)C(F)(F)F)c1)c1ccccc1NC(=O)c1ccccc1OCC(F)(F)F`, the Potency is 66.6 nM (active). Turning to `O=C(Nc1cccc(-c2cccc(C(F)(F)F)c2)c1)c1ccccc1NC(=O)C1CCCCC1`, the efficacy is 15% (inactive). Consider `COc1cccc(C(=O)Nc2ccccc2C(=O)Nc2cccc(C(F)(F)F)c2)c1`, for which the Potency is 1880 nM (active). As to `COc1ccccc1-c1ccccc1C(=O)Nc1cccc(C(F)(F)F)c1`, the efficacy was -3.31% (inactive). Consider `CN(C)CCOc1ccccc1C(=O)Nc1ccccc1C(=O)Nc1cccc(C(F)(F)F)c1`, for which the Potency was 3740 nM (active). Take `CCCCC(=O)Nc1ccccc1C(=O)Nc1cccc(C(F)(F)F)c1`: the Potency is 5290 nM (active). Take `CCOc1ccccc1S(=O)(=O)Nc1ccccc1C(=O)Nc1cccc(S(=O)(=O)C(F)(F)F)c1`: the efficacy was -2.44% (inactive).

On to `COc1ccccc1C(=O)N(C)c1ccccc1C(=O)N(C)c1cccc(C(F)(F)F)c1`, for which the efficacy is 0.957% (inactive). Take `O=C(Nc1cccc(-c2ccccc2C(F)(F)F)c1)c1ccccc1NC(=O)C1CCCCC1`: the Potency is 2650 nM (active).

For the compound `O=C(NCc1ccco1)c1ccccc1NC(=O)c1ccccc1NC(=O)C1CCCCC1`, the Potency was 9400 nM (active). Same read-out and setting: for `COc1cccc(OC)c1C(=O)Nc1ccccc1C(=O)Nc1cccc(C(F)(F)F)c1` the value was 7470 nM (active). The same measure, in the same setting: for `COc1ccccc1C(=O)Nc1ccccc1C(=O)Nc1cccc(SC(F)(F)F)c1` the value was 297 nM (active); for `O=C(Nc1cccc(C(F)(F)F)c1)c1ccccc1NC(=O)C1CCCC1`, 2360 nM (active); for `COc1ccccc1C(=O)Nc1ccccc1C(=O)Nc1cccc(S(=O)(=O)C(F)(F)F)c1`, 188 nM (active). Consider `CCOc1ccccc1C(=O)Nc1cnccc1C(=O)Nc1cccc(S(=O)(=O)C(F)(F)F)c1`, for which the Potency was 2970 nM (active).

With `Cc1ccccc1C(=O)Nc1ccccc1C(=O)Nc1cccc(C(F)(F)F)c1`, the Potency is 4200 nM (active). `COc1ccccc1C(=O)N(C)c1ccccc1C(=O)Nc1cccc(C(F)(F)F)c1`: the efficacy is -2.4% (inactive).

For `CC(C)Oc1ccccc1C(=O)Nc1ccccc1C(=O)Nc1cccc(C(F)(F)F)c1`, the Potency was 471 nM (active).

Consider `CCOc1ccccc1C(=O)Nc1ccccc1CNc1cccc(S(=O)(=O)C(F)(F)F)c1`, for which the Potency is 2650 nM (active). In the case of `O=C(Nc1cccc(F)c1)c1ccccc1NC(=O)C1CCCCC1`, the Potency was 13300 nM (active). In the case of `COc1ccc(C(=O)Nc2ccccc2C(=O)Nc2cccc(C(F)(F)F)c2)cc1`, the Potency is 9400 nM (active).

Turning to `CCSc1ccccc1C(=O)Nc1ccccc1C(=O)Nc1cccc(S(=O)(=O)C(F)(F)F)c1`, the Potency is 529 nM (active). On the same count and under the same terms, for `O=C(Nc1cccc([N+](=O)[O-])c1)c1ccccc1NC(=O)C1CCCCC1` the value was 5930 nM (active). As to `COc1ccccc1C(=O)Nc1ccc(C(=O)Nc2cccc(C(F)(F)F)c2)cc1`, the efficacy was -2.02% (inactive).

Consider `O=C(Nc1cccc(Br)c1)c1ccccc1NC(=O)C1CCCCC1`, for which the Potency was 2650 nM (active). Take `O=C(Nc1cccc(C(F)(F)F)c1)c1ccccc1NC(=O)C1CCC1`: the Potency is 2970 nM (active).

On to `CCOc1ccccc1C(=O)Nc1ccncc1C(=O)Nc1cccc(S(=O)(=O)C(F)(F)F)c1`, for which the Potency is 747 nM (active). `CCCOc1ccccc1C(=O)Nc1ccccc1C(=O)Nc1cccc(S(=O)(=O)C(F)(F)F)c1`: the Potency is 52.9 nM (active).

Take `O=C(Nc1cccc(C(F)(F)F)c1)c1ccccc1NC(=O)C1CC1`: the Potency is 8380 nM (active). Same read-out and setting: for `O=C(Nc1ccccc1C(=O)Nc1cccc(C(F)(F)F)c1)c1ccccc1Cl` the value was 3740 nM (active).
